Data: PubChem BioAssay (Tox21)
Inconclusive results are not listed. A number with no mark means an inactive call. Calls follow the shape of the full dose curve.

Experiment: qHTS assay to identify small molecule agonists of the NFkB signaling pathway - cell viability counter screen (AID 1159515); also: nearly all actives have a fitted effect of over 55% in size
Conditions: NFkB-bla ME-180 viability, CellTiter-Glo luminescence, 5 h; series mostly up to 61 µM; activity, negative = cytotoxic: at the top concentration
Description: National Center for Advancing Translational Sciences [NCATS]
NIH Chemical Genomics Center [NCGC]
U.S. Environmental Protection Agency [EPA]
National Institutes of Environmental Health Sciences [NIEHS]
National Toxicology Program [NTP]
U.S. Food and Drug Administration [FDA]
Transcription factors and their stimulated target gene expression play pivotal roles across many cellular processes including responses to environmental stimuli. Proper regulation of associated pathways is critical to maintain cell health and function. Constitutive activation of transcription factor pathways has been implicated in tumors as it may block cellular functions such as apoptosis and lead to invasion and metastasis. One important transcription factor that stimulates gene expression in response to cytokines, UV radiation, and other stimuli is nuclear factor-kappa B (NFkB). To measure activation of the NFkB pathway, the CellSensor NFkB-bla ME-180 cell line (Life Technologies, Carlsbad, CA) that stably expresses beta-lactamase reporter gene under the regulation of a NF-kB response element was used. This assay allows measurement of the NFkB pathway activity induced by compounds in a ME-180 cell line. This system quantitates NF-kB activity using a FRET-based assay system where beta-lactamase expression disrupts FRET, allowing for fluorescent measurement of activity. This cell line has been used to screen the Tox21 10K compound library and to identify compounds that induce the NFkB pathway activity. The cytotoxicity of the Tox21 compound library against the NFkB-bla ME-180 cell line was tested in parallel by measuring cell viability using the CellTiter-Glo assay in the same wells.
Tox21 Assay Protocol Summary:
NFkB-bla ME-180 cells were dispensed at 2,000 cells/6 uL of assay medium per well into black wall/clear-bottom 1536-well plates using a Multidrop Combi (ThermoFisher Scientific, Waltham, MA) dispenser. After the assay plates were incubated at 37 C and 5% CO2 for an overnight, 23 nL of compounds dissolved in DMSO, positive controls or DMSO only was transferred to the assay plate by a Pintool station (Kalypsys, San Diego, CA). The assay plates were incubated at 37 C and 5% CO2 for 5 hr. One uL of LiveBLAzer B/G FRET substrate (Life Technologies) was added using a Flying Reagent Dispenser (Aurora Discovery, San Diego, CA) and the plates were incubated at room temperature for 1.5 hr. Fluorescence intensity (405 nm excitation, 460 nm and 530 nm emissions) was measured using an Envision plate reader (PerkinElmer, Shelton, CT). For cytotoxicity, 3 ul/well of CellTiter-Glo reagent was added into the assay plates using an FRD. After 30 min incubation at room temperature, the luminescence intensity was measured using a ViewLux plate reader (PerkinElmer).
% is scaled to controls: 0 for no effect and ±100 for the full control effect.

Compound	activity, negative = cytotoxic
Cc1ccc(O)c([N+](=O)[O-])c1	-24.1% [at 78.8 µM]
Nc1cc(S(=O)(=O)O)ccc1O	0.445%
CNC(=O)c1c(I)c(NC(C)=O)c(I)c(C(=O)O)c1I	12.4%
CCCCN1C(=O)c2ccccc2C1=O	9.5% [at 78.8 µM]
CC(=O)c1c(C)cc(C(C)(C)C)cc1C	-8.58%
Cc1ccc(S(=O)(=O)NC(=O)NN2CC3CCCC3C2)cc1 (stereo not given)	5.07%
CC(C)(C)OC(=O)c1ccccc1C(=O)O	13.5%
CCCCCCCCCCCCCCCC(=O)OC	2% [at 28.5 µM]
COC(=O)N/N=C/c1c[n+]([O-])c2ccccc2[n+]1[O-]	9.39%
Cc1nc2ccc(Cl)cc2[nH]1	1.13%
NS(=O)(=O)c1cc2c(cc1C(F)(F)F)NCNS2(=O)=O	-4.57%
CCCCN(CCCC)CCCCCCN(CCCC)CCCC	-8.93%
CC(=O)SC[C@@H](C)C(=O)N1CCC[C@H]1C(=O)N[C@@H](Cc1ccccc1)C(=O)O	6.84%
COC(=O)c1ccccc1Cl	7.16%
C/C=C/C(=O)CCCC	-1.46%
CCCC[O][Al]([O]CCCC)[O]CCCC	-12%
CCO/C=C1\N=C(c2ccccc2)OC1=O	-10.7%
C=CCN(CC=C)CC=C	-1.96%
NC[C@H]1O[C@H](O[C@H]2[C@H](O)[C@@H](O[C@H]3O[C@H](CO)[C@@H](O)[C@H](N)[C@H]3O)[C@H](N)C[C@@H]2N)[C@H](N)[C@@H](O)[C@@H]1O	11.1% [at 28.5 µM]
Cc1ccccc1C#N	3.6%

Compound	activity, negative = cytotoxic
CC[C@@]1(c2ccccc2)NC(=O)N(C)C1=O	6.32%
Cc1ccc2cccnc2c1	-0.267%
COC(=O)c1cc(Cl)c(NC(C)=O)cc1OC	-0.202%
CC(C)C[P+](C)(CC(C)C)CC(C)C	-4.63% [at 78.8 µM]
CCCCN=C(N)N=C(N)N	3.1%
NNC(=O)OCc1ccccc1	-0.918%
COC(C)(C)CC(C)=O	1.98%
C=CC(=O)OCCOCCOCC	14.2%
CC(=O)c1ccc(O)c(C(N)=O)c1	8.88%
CCc1ncc(C)[nH]1	-1.24%
CCCCOCCCC	-15.1%
COc1cc(C(=O)NC2CCCNC2)cc(OC)c1OC (stereo not given)	0.503%
CN(C)CCc1c[nH]c2ccc(C[C@H]3COC(=O)N3)cc12	-14.9%
CNC(C)=O	0.793%
O=C(OOC(=O)c1ccccc1)c1ccccc1	3.03%
CCCC(=O)C(CC)Sc1ccoc1C (stereo not given)	-3.63%
NNC(=O)CCCCC(=O)NN	-2.95%
CC(=O)SCC(CC(=O)c1ccc(C)cc1)C(=O)O (stereo not given)	0.305%
Cc1cc(C)c(C)c(C)c1	4.93%
CCCCC(CC)CCC(CC(C)C)OS(=O)(=O)O (stereo not given)	5.53%
